{"source": "PubChem BioAssay AID2685", "about": "(National Center for Advancing Translational Sciences (NCATS), 2010)", "note": "The whole screen tested about 320,000 compounds, of which about 2,100 (0.66%) were called active. About 53% were inconclusive and are not listed. This is one part of a sample in which actives are shown more often than they occur. Calls follow the shape of the dose curve; as a rule, active = well fitted inhibition curve with a large enough effect in the signal ratio, with a control signal flat (not every such curve was filed as active); inconclusive = small, poorly fitted or top-dose-only effect, or effect the other way, or a change in a side signal; inactive = flat fitted curve, though single readings scatter; the % refers to the signal ratio. Potency is read from the fitted curve at half-maximal effect."}
{"assay": "qHTS Assay for Lipid Storage Modulators in Drosophila S3 Cells;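 as to cell number change: cells counted by Cell Tracker Red CMTPX staining in the red channel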; as to lipid storage change, negative = inhibition: % is scaled to controls: 0 for no effect and ±100 for the full control effect", "conditions": "BODIPY lipid droplet fluorescence, 18-24 h, cells fed with added oleic acid; cell number change: measured here: cell count max response; series mostly up to 46.1 µM; lipid storage change, negative = inhibition: at the top concentration", "outline": "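Laser-scanning cytometry quantifies lipid droplet accumulation (500–530 nm total intensity; droplet/cell object ratio) in oleic acid-fed (400 uM added) Drosophila S3 cells treated with a concentration series. 20 uM Triacsin C defined 100% inhibition.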", "units": {"cell number change": "%"}}
{"smiles": "NC(=O)COc1c(-c2ccccc2)oc2ccccc2c1=O", "outcome": "inactive", "cell number change": 0.203}
{"smiles": "C/C(=N\\NC(=O)c1ccccc1OCc1ccc(F)cc1)c1ccccn1", "lipid storage change, negative = inhibition": "-3.9% (inactive)", "cell number change": -7.7}
{"smiles": "Nc1c(C(=O)c2cccs2)sc2nsc(SCCN3CCCCC3)c12", "Potency": "13 µM (active)", "cell number change": 11.5}
{"smiles": "CCOc1ccccc1OCCn1ncc2ccc(OC)c(OC)c2c1=O", "outcome": "inactive", "cell number change": 16.5}
{"smiles": "CCN(CC)c1nc(-c2ccc(Cl)cc2)cc(C(F)(F)F)c1C#N", "lipid storage change, negative = inhibition": "21% (inactive)", "cell number change": -4.2}
{"smiles": "Cc1cccc(OCCC(=O)OCC(=O)N2CCc3ccccc32)c1", "lipid storage change, negative = inhibition": "0.68% (inactive)", "cell number change": 16.2}
{"smiles": "CCC(c1nnnn1Cc1ccco1)N1CCN(C(=O)c2ccco2)CC1", "note": "(centres undefined)", "lipid storage change, negative = inhibition": "3.59% (inactive)", "cell number change": 0.561}
{"smiles": "CCN1CCN(S(=O)(=O)c2cccc3nsnc23)CC1", "lipid storage change, negative = inhibition": "-15.7% (inactive)", "cell number change": -12.7}
{"smiles": "COc1ccc(-c2noc(CCC(=O)NCc3cccnc3)n2)cc1OC", "lipid storage change, negative = inhibition": "27.8% (inactive)", "cell number change": -15.7}
{"smiles": "O=C1Nc2c(c(=O)[nH]c(=O)n2-c2ccccc2)C(C(F)(F)F)(C(F)(F)F)N1", "Potency": "25.9 µM (active)", "cell number change": -18.7}
{"smiles": "C/C(CCc1ccco1)=N/NC(=O)CCC(=O)Nc1cccc(Cl)c1", "lipid storage change, negative = inhibition": "-0.598% (inactive)", "cell number change": 0.649}
{"smiles": "Cc1cnc(NC(=O)CCNC(=O)c2ccccc2Cl)s1", "lipid storage change, negative = inhibition": "-19.1% (inactive)"}
{"smiles": "Cc1noc(C(=O)NCc2cccnc2)c1Cl", "lipid storage change, negative = inhibition": "1.19% (inactive)", "cell number change": 3.97}
{"smiles": "CCOC(=O)Nc1ccc2c(CN3CCN(S(=O)(=O)c4ccccc4)CC3)cc(=O)oc2c1", "lipid storage change, negative = inhibition": "4.48% (inactive)", "cell number change": 3.64}
{"smiles": "O=C(NCC1CCCN(C(=O)Cc2ccccc2Cl)C1)c1ccc(F)cc1", "note": "(centres undefined)", "outcome": "inactive", "cell number change": 17.2}
{"smiles": "CC(=O)c1ccccc1NC(=O)COC(=O)c1c(C)nn(-c2ccccc2)c1C", "lipid storage change, negative = inhibition": "0.367% (inactive)", "cell number change": -19.3}
{"smiles": "CC(C)(C)NC(=O)COC(=O)C1c2ccccc2Oc2ccccc21", "lipid storage change, negative = inhibition": "22.1% (inactive)", "cell number change": -10.4}
{"smiles": "CN(C)S(=O)(=O)c1cccc(NC(=O)COC(=O)CNC(=O)c2ccccc2F)c1", "outcome": "inactive"}
{"smiles": "CN(C)S(=O)(=O)c1cccc(NC(=O)COC(=O)C2(c3ccccc3F)CCCC2)c1", "Potency": "8.2 µM (active)", "cell number change": -25.4}
{"smiles": "CC(=O)c1ccccc1NC(=O)COC(=O)/C(=C/c1ccccc1)n1nnnc1C", "Potency": "7.31 µM (active)", "cell number change": -27.9}
{"smiles": "CN(C)S(=O)(=O)c1cccc(NC(=O)CSc2nnnn2-c2ccccc2)c1", "lipid storage change, negative = inhibition": "-9.83% (inactive)", "cell number change": -3.51}
{"smiles": "CC(C)(C)NC(=O)COC(=O)c1ccccc1Oc1ccccc1", "lipid storage change, negative = inhibition": "8.37% (inactive)"}
{"smiles": "CC(=O)c1ccccc1NC(=O)COC(=O)c1ccccc1NC(=O)c1ccccc1", "lipid storage change, negative = inhibition": "-2.12% (inactive)", "cell number change": -15}
{"smiles": "NS(=O)(=O)c1cccc(NC(=O)COC(=O)C2(c3cccc(F)c3)CCCC2)c1", "lipid storage change, negative = inhibition": "14.4% (inactive)", "cell number change": -1.45}
{"smiles": "Cc1nnnn1/C(=C\\c1ccccc1)C(=O)OCC(=O)NC(C)(C)C", "Potency": "4.11 µM (active)", "cell number change": -11.4}
{"smiles": "Cc1nnnn1/C(=C\\c1ccccc1)C(=O)OCC(=O)Nc1cccc(S(=O)(=O)N(C)C)c1", "Potency": "3.66 µM (active)", "cell number change": -25}
{"smiles": "Cc1cc(C(=O)OCC(=O)Nc2cccc(S(=O)(=O)N(C)C)c2)c2ccccc2n1", "lipid storage change, negative = inhibition": "-9.59% (inactive)", "cell number change": -13.9}
{"smiles": "COc1ccc(C2N(c3ccc4c(c3)OCCO4)C(=O)C2(F)F)cc1OC", "note": "(centres undefined)", "lipid storage change, negative = inhibition": "-8.57% (inactive)", "cell number change": -17.8}
{"smiles": "Cc1c(Cl)cccc1NC(=O)NCc1ccc(F)cc1", "lipid storage change, negative = inhibition": "-7.7% (inactive)", "cell number change": 3.73}
{"smiles": "COc1cccc(-c2noc(C3CCCN(C(=O)c4cccc(F)c4)C3)n2)c1", "note": "(centres undefined)", "outcome": "inactive", "cell number change": -8.07}
{"smiles": "CCOc1ccc(N(CC(=O)Nc2ccc(C)c(C)c2)S(=O)(=O)c2c(C)[nH]c(=O)[nH]c2=O)cc1", "lipid storage change, negative = inhibition": "17.7% (inactive)", "cell number change": 10.2}
{"smiles": "CCC(C)NC(=O)C(=O)NCc1ccncc1", "note": "(centres undefined)", "lipid storage change, negative = inhibition": "0.0372% (inactive)", "cell number change": -9.14}
{"smiles": "CCc1ccc2oc(C(=O)N3CCN(C)CC3)cc(=O)c2c1", "lipid storage change, negative = inhibition": "5.21% (inactive)", "cell number change": 14.4}
{"smiles": "O=C1/C(=C/c2cccnc2)CCC/C1=C\\c1cccnc1", "Potency": "14.6 µM (active)", "cell number change": -13.8}
{"smiles": "CC(C)/C=C1\\CC/C(=C\\c2cccnc2)C1=O", "lipid storage change, negative = inhibition": "0.736% (inactive)", "cell number change": -13.9}
{"smiles": "CC1C/C(=C/c2cccs2)C(=O)/C(=C/c2cccs2)C1", "note": "(centres undefined)", "lipid storage change, negative = inhibition": "0.0093% (inactive)", "cell number change": -17.9}
{"smiles": "O=C1/C(=C/c2cccnc2)CC/C1=C\\c1cccnc1", "lipid storage change, negative = inhibition": "6.31% (inactive)", "cell number change": -4.02}
{"smiles": "CC1C/C(=C\\c2cccnc2)C(=O)/C(=C/c2cccnc2)C1", "note": "(centres undefined)", "Potency": "5.17 µM (active)", "cell number change": -29}
{"smiles": "O=C1/C(=C/c2cccnc2)Cc2ccc(Cl)cc21", "lipid storage change, negative = inhibition": "23.8% (inactive)", "cell number change": 24.8}
{"smiles": "CN(C)c1cccc(C(=O)NNC(=O)NC2CCCCC2)c1", "lipid storage change, negative = inhibition": "0.926% (inactive)", "cell number change": -5.42}
{"smiles": "Cc1cccc2cc(CN(CC3CCCO3)S(=O)(=O)c3ccccc3)c3nnnn3c12", "note": "(centres undefined)", "outcome": "inactive", "cell number change": 3.31}
{"smiles": "CC(CC(=O)Nc1cccc(F)c1)S(=O)(=O)c1ccc2c(c1)NC(=O)CO2", "note": "(centres undefined)", "outcome": "inactive", "cell number change": 6.92}
{"smiles": "COc1ccc2c(c1)C(=O)N(c1ccccc1)C(=O)C2", "Potency": "23.1 µM (active)", "cell number change": -11.7}
{"smiles": "Cc1ccc(NC(=O)c2cc([N+](=O)[O-])ccc2N2CCOCC2)cc1S(=O)(=O)N(C)C", "lipid storage change, negative = inhibition": "3.55% (inactive)", "cell number change": 9.84}
{"smiles": "CCn1c(CSc2nc(C)cs2)nc2cc(S(=O)(=O)N(C)C)ccc21", "lipid storage change, negative = inhibition": "-12.7% (inactive)", "cell number change": -5.93}
{"smiles": "N#C/C(=C\\c1c(N2CCCCCC2)nc2ccccn2c1=O)C(N)=O", "lipid storage change, negative = inhibition": "10.3% (inactive)", "cell number change": 22.6}
